Shown are actives, neighbours in structure and some others; about 3% of the full set was active somewhere.
DRD3 antagonist: antagonists of human D3 dopamine receptor; P35462; AID 652054; actives 2.5% (n = 360,000); max response, negative = inhibition, %; D3R cells, DiscoveRx beta-arrestin luminescence, antagonist mode; active compounds read low; in the data active = max response below about -50%; inconclusive = no clear call, values can overlap the other calls
Target sequence (P35462 whole entry, looked up): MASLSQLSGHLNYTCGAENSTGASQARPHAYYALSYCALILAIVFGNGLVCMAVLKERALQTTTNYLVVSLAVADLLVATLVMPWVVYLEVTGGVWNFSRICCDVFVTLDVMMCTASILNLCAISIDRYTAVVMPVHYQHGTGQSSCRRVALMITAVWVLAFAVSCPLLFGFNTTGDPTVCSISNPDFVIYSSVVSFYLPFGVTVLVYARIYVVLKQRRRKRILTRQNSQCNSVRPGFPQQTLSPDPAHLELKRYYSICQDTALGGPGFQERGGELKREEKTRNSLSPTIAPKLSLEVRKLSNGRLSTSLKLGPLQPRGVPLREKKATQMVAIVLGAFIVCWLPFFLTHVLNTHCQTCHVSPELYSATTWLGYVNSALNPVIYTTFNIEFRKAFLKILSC
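Cells plated overnight at 1500 cells/well, then exposed to library compounds with dopamine controls for 90 minutes at 37 degrees C. DiscoveRx reagent added for 30–60 minutes at room temperature; luminescence read, quantitative HTS format.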
GRP78 ERSR act: ER stress response induction in glioma | U87-MG GRP78 promoter luciferase reporter, 16 h | Potency, µM, most hits filed as activators | actives 0.02% (n = 420,000) | AID 602332; also: series mostly up to about 76 µM; nearly all actives have a fitted effect of over 35% in size
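Stably transfected U87-MG human glioma cells carrying a GRP78-based luminescent sensor were seeded at 1000 cells/well, pin-dosed with compounds and incubated 16 h. Luciferase reagent was then added, and end-point luminescence was read after 10 min at room temperature.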
D3 ag: D3 dopamine receptor (human) agonism. P35462. D3R DiscoveRx beta-arrestin cells, luminescence, 90 min. max activation, %. actives 0.58% (n = 410,000). AID 652048; in the data active = max activation above about 30%
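Agonist mode: compounds and dopamine controls were applied to plated cells for 90 min at 37 degrees C after an overnight attachment at 1500 cells/well. Luminescent read-out followed 30 - 60 minutes at room temperature with DiscoveRx detection reagent.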
Nrf2 activator: Nrf2 pathway activation; AREc32 ARE-luciferase reporter (MCF7-derived line), luminescence, 24 h; Potency, µM (doses to about 46.1 µM), usual class: activators; actives 0.31% (n = 410,000); AID 624171; also: nearly all actives have a fitted effect of over 65% in size
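AREc32_Fluc, 1000 cells/well, OPTI-MEM + 5% FBS, o/n 37 deg C 5% CO2; 23 nL cpd by pin tool, 24 hr; Steady-Glo 30 min RT, luminescence.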
A number is an active result; - = inactive; ? = inconclusive; . = no result given; [ ] = another dose, or the depositor's remark. Unless noted, calls follow the shape of the dose curve; as a rule, active = well fitted curve in the direction sought with a large enough effect; inconclusive = small, poorly fitted or top-dose-only effect, or another doubt; inactive = no such curve, though single readings can be large; an effect the other way counts as inactive or inconclusive.

SMILES	DRD3 antagonist	GRP78 ERSR act	D3 ag	Nrf2 activator
COc1ccc(C(=O)NCCc2nc3cc([N+](=O)[O-])ccc3n2C)cc1	-112.6	-	-	-
CC(C)C[C@H](NC(=O)c1nc[nH]c1C(=O)N1CCNCC1)C(=O)OC(C)(C)C	-54	-	-	-
CCOC(=O)c1cccc(NC(=O)Cn2ncc3c(=O)oc4ccccc4c32)c1	.	-	-	-
O=C1C[C@@H]2c3c(cccc3CN1Cc1ccccc1F)C[C@@H](O)[C@H]2O	-	-	49	-
O=C(NC(=S)Nc1cccnc1)c1cccs1	?	-	-	-
CCNc1ccc(/C=C/c2ccnc3ccccc23)cc1	.	-	.	.
CC1CCN(CCOc2cccc(Br)c2)CC1	-75	-	-	-
CC(C)(C)OC(=O)NCCCC[C@H](NC(=O)c1nc[nH]c1C(=O)N1CCc2ccccc2C1)C(=O)OC(C)(C)C	-	-	-	-
COCCCNC(=S)N/N=C/c1ccc(O)cc1	-	-	-	-
Cc1ccc(C)c(NC(=O)Cn2cc(C(=O)c3cccs3)c3ccccc32)c1	.	-	-	-
COc1ccc(-c2nc3cc(F)ccc3cc2CN(C(=O)c2ccc3c(c2)OCO3)C2CC2)cc1	.	-	.	.
CC1(C(=O)NCc2cccs2)Cc2c(-c3ccc(C(N)=O)cc3)ccnc2O1 (configuration not stated)	-71	-	-	-[9.22 µM]
CC(C)Cn1c(CNC(=O)c2ccccc2)nc2ccccc21	-55.6	-	-	-
Cc1ccc([N+](=O)[O-])c(OCCCN2CCCCCC2)c1	?	-	-	-
Cc1ccc(NCc2nnc(SCC(=O)Nc3ccccc3)n2CC2CCCO2)c(C)c1 (configuration not stated)	-	-	-	-
Cc1cccc(C)c1NC(=O)C1CCCN(CCCc2ccccc2)C1 (configuration not stated)	-	-	-	-
O=C(Nc1nc(-c2ccccn2)cs1)c1ccc(-c2ccccc2F)o1	-	31.6µM	-	-
Cc1ccc(S(=O)(=O)Nc2cc3c(cc2NCc2ccccc2)n(C)c(=O)n3C)cc1	.	-	-	?
O=C(NCCN1CCN(c2cccc(Cl)c2)CC1)C1CCCN(S(=O)(=O)c2cnc[nH]2)C1 (configuration not stated)	-86	-	-	-
O=C1/C(=C/c2ccncc2)CCC/C1=C\c1ccncc1	-60.5	-	-	-
CCCn1c(=O)c(C(=O)Nc2ccccc2C(=O)OCC)c(O)c2ccccc21	-	-	37	-
O=C(COc1ccc(Br)cc1)NNC(=S)NCc1ccccc1	-67.6	-	-	-
C[C@H](NC(=O)c1nc[nH]c1C(=O)N1CCNCC1)C(=O)OC(C)(C)C	-	-	-	-
CC(=O)OCCNc1cc(SCc2ccco2)c2nonc2c1[N+](=O)[O-]	?	-	-	-
COC(=O)c1cn([C@H]2C[C@@H](C(=O)N3CCCCCC3)N(Cc3ccsc3)C2)nn1	.	-	.	.
SMILES	DRD3 antagonist	GRP78 ERSR act	D3 ag	Nrf2 activator
Cc1cnc(SCc2ccccn2)nc1C1CCCN(C(=O)c2coc3c2C(=O)CCC3)C1 (configuration not stated)	.	-	.	.
CCOC(=O)/C(=C\c1cccc(O)c1)c1nc2sc(C)c(C)c2c(=O)[nH]1	-58	-	-	?
C(=C\c1ccccc1)/CN1CCN(C(c2cccs2)c2nnnn2Cc2ccccc2)CC1 (configuration not stated)	-73	-	-	-
COC(=O)c1sccc1NC(=O)c1cccc(Cl)c1	-	-	-	8.9µM
Cc1ccc(C(=O)c2cc3ccccc3o2)cc1[N+](=O)[O-]	?	-	-	-
Brc1cccc(OCCCN2CCCCCC2)c1	-74	-	-	-
Cc1ccc(NCCC(=O)c2cccs2)cc1C	-	-	-	22µM
c1ccc(CNc2c3ccccc3nc3ccccc23)cc1	-	-	-	-
Cc1cc(/C=C/c2ccnc3ccccc23)ccc1N(C)C	.	-	.	.
COc1ccc(OCCN2CCC(C(=O)NC(c3ccccc3)c3ccc4ccccc4n3)CC2)cc1 (configuration not stated)	-102.4	-	-	-
Cc1ccc(NC(=O)CNCC(c2ccccc2)N(C)C)cc1F (configuration not stated)	-	-	-	-
CCOC(=O)C1CCN(C(=O)Cn2ncc3c4ccccc4n(Cc4ccc(F)cc4)c3c2=O)CC1	.	40µM	-	-
O=c1c2ccccc2sn1-c1ccc(S(=O)(=O)N2CCOCC2)cc1	.	-	.	.
O=C(c1cc2cc(F)ccc2[nH]1)N1CCN(Cc2ccc3c(c2)OCO3)CC1	-86	-	-	-
COc1ccc(NC(=O)C(=O)NCCc2csc(-c3ccc(Cl)cc3)n2)cc1	.	-	-	-
O=C(NC(c1ccccc1)c1ccc2ccccc2n1)C1CCN(Cc2cccc(C(F)(F)F)c2)CC1 (configuration not stated)	-63	-	-	-
C(=C\c1ccccc1)/CN1CCN(C(c2nnnn2Cc2ccccc2)C2CC2)CC1 (configuration not stated)	-62	-	-	-
Cn1c(=O)c(C(=O)NNC(=O)c2cccc(Cl)c2)c(O)c2ccccc21	-	-	-	-
Cn1c(-c2ccccc2)cnc1N	-117	-	-	-
CCOc1ccc(CNC(=O)C2Cc3ccccc3N2C(=O)CC)cc1 (configuration not stated)	.	-	-	-
O=C(c1ccc(Cl)c(Cl)c1)N1CCN(Cc2ccc3c(c2)OCO3)CC1	-	-	-	-
COc1cc(CNc2ncc(-c3ccc(Br)cc3)n2C)cc(OC)c1OC	?	-	-	-
COc1ccc(NC(=O)c2oc3ccccc3c2NC(=O)c2ccco2)c(OC)c1	-	-	49	-
CCC[C@@H](CN1CCC[C@H]1CN1C(N)=NC[C@H]1CC(C)C)N1C[C@@H](Cc2ccccc2)N(CCCC2CCCC2)C1=N	-	-	-	-
O=C(C1CC1)N1CCN(c2ccnc3cc(Cl)ccc23)CC1	-67.9	-	-	-
SMILES	DRD3 antagonist	GRP78 ERSR act	D3 ag	Nrf2 activator
COc1cccc(NC(=O)Nc2cccs2)c1	-	-	-	-
CC[C@@]1(C(=O)OC)N[C@H](CN(C)S(=O)(=O)c2ccc(C(C)(C)C)cc2)[C@@H]2C(=O)N(C)C(=O)[C@@H]21	-	-	41.0	-
CCC1CN(C(=O)Nc2ccccc2C(F)(F)F)c2ccccc2O1 (configuration not stated)	.	-	-	-
Cc1nc(NCC(=O)c2c[nH]c3ccccc23)sc1C	.	-	.	.
CC1CCCN(S(=O)(=O)c2cnc[nH]2)C1 (configuration not stated)	-	-	33	-
CC(C)(C)c1cc(CN2CCOCC2)c(C(=O)O)o1	-81	-	-	-
O=C(NC(CSCc1ccccc1)C(=O)N/N=C/c1ccc(O)cc1O)c1ccc([N+](=O)[O-])cc1 (configuration not stated)	-	-	50	-
Cc1ccc2cc(CN(CCN3CCCC3)C(=O)Nc3ccc(F)cc3)c(=O)[nH]c2c1C	-77.7	-	-	-
COC(=O)c1sccc1NC(=O)c1ccc(C)cc1	-	-	-	-
CC(C)C[C@H](NC(=O)CN(C)C(=O)[C@H](Cc1ccccc1)NC(=O)[C@H](Cc1ccccc1)NC(=O)[C@H](CCC(N)=O)NC(=O)[C@H](CCC(N)=O)NC(=O)[C@@H]1CCCN1C(=O)[C@H](CCCCN)NC(=O)[C@@H]1CCCN1C(=O)[C@@H](N)CCCN=C(N)N)C(=O)N[C@@H](CCS(C)(=O)=O)C(N)=O	.	-	.	.
O=C(C1CCN(Cc2ccc(F)cc2)CC1)N1CCN(C/C=C/c2ccccc2)CC1	-77	-	-	-
COc1ccc(-n2nnc(-c3nc(-c4cccs4)no3)c2N)cc1OC	.	-	-	-
